Data as given in PubChem BioAssay (NCI).
Compounds without any hit were thinned out: in the full panel of roughly 83,000, 20% have a hit.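 In brief: 96-well plates, 48 h treatment, single concentration, percent growth endpoint.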 Unmarked numbers belong to inactive results. Calls of active or inactive are those of the source. Rule for the calls: active = growth percent below 10; inactive = the rest.

The molecules below were run on NCI/ADR-RES ovarian (assay: NCI-60 one-dose screen, 48 h (100 = growth as untreated, 0 = no growth, -100 = all killed)). Conditions: 10 µM unless noted.
`C=C(C)[C@@H]1CC[C@]2(COC(=O)c3cccnc3)CC[C@]3(C)[C@H](CC[C@@H]4[C@@]5(C)CCCN(C(=O)c6cccnc6)C(C)(C)[C@@H]5CC[C@]43C)[C@@H]12` showed a growth of 42.7%. For `C=C1C(=O)O[C@H]2[C@H]1CC/C(CNC(=O)/C=C/c1cc(OC)c(OC)c(OC)c1)=C\CC[C@@]1(C)O[C@@H]21`, the growth was 76.7%. In the case of `O=S(=O)(c1ccc(NCSc2nc3ccccc3s2)cc1)c1ccc(NCSc2nc3ccccc3s2)cc1`, the growth is reported as 102%. With `COc1ccc(S(=O)(=O)Oc2ccc(-c3sc4cc(OS(=O)(=O)c5ccc(OC)cc5)ccc4c3C(=O)c3ccc(OCCN4CCCCC4)cc3)cc2)cc1` the growth was 110%. Work on `Nc1nc(N)c2c(n1)NC(c1cccc(Nc3ccnc4cc(C(F)(F)F)ccc34)c1)CC(c1ccc(Cl)cc1)=N2` (stereo not given) yielded a growth of 54.4%. In the case of `COC(=O)[C@H]1Cc2c([nH]c3ccccc23)[C@H](c2ccc3c(c2)OCO3)N1`, the growth is reported as 99.8%. With `[2H]C([2H])([2H])Oc1c(F)cccc1/C=C/C(=O)/C=C(O)/C=C/c1cccc(F)c1OC([2H])([2H])[2H]` the growth was 92.4%. Molecule `C=C(C)[C@@H]1CCC[C@]2(C(=O)OC)CC[C@]3(C)[C@@H](CC[C@@H]4[C@@]5(C)CCCNC(C)(C)[C@@H]5CC[C@]43C)[C@@H]12` has a growth of 98.8%. In the case of `O=C(Nc1ncc(Cc2ccccc2)s1)c1ccc2c(c1)OCCO2`, the growth is reported as 7.95% (active). With `COc1ccc(-c2cc(-c3ccc(Nc4nc(Nc5ccc(Cl)cc5)nc(Nc5ccc(Cl)cc5)n4)cc3)no2)cc1` the growth was 81.8%. Work on `CNC(=O)c1cc(Oc2ccc3nc(NC(=O)NC(C)C)sc3c2)ccn1` yielded a growth of 65%. For `O=C1NCCS(=O)(=O)/C1=C\C=C\c1cccc(C(F)(F)F)c1`, the growth was -37.5% (active). Work on `NCCNc1ccc([N+](=O)[O-])cc1` yielded a growth of 116%. Molecule `Clc1ccc2c(NCCCn3cnc4c(N5CCCC5)nc(Cl)nc43)ccnc2c1` has a growth of 93.3%. `O=C(/C=C/c1ccc(Cl)cc1)c1ccc(Nc2ccnc3cc(Cl)ccc23)cc1` was tested, and the growth was 83.5%. `Oc1c(Cl)cc(Cl)c2ccc(CN3CCNCC3)nc12` was tested, and the growth was 5.37% (active). `O=C1c2ccccc2C(=O)c2cc(Cn3c[n+](Cc4ccc5ccccc5c4)c4ccccc43)ccc21` was tested, and the growth was 91.1%. With `CC(C)(C#N)c1cc(C(=O)Nc2cc(Nc3ncccc3-c3ncnc4nc[nH]c34)ccc2F)cc(C(F)(F)F)c1` the growth was 52.2%. With `CC(C)n1cc(C2=C(c3cccc4ccccc34)C(=O)NC2=O)c2cc(Br)ccc21` the growth was 21.1%. `O=CN1N=C(c2cccc(Nc3ccncc3)c2)CC1c1ccc2c(c1)OCO2` (stereo not given) gave a growth of 101%. Molecule `CC(=O)Cc1nsc(NC(=O)c2cc(-c3cc(Cl)ccc3Cl)oc2C)n1` has a growth of 108%. `O=C(O)COc1ccc(F)cc1` gave a growth of 101%. With `CC(Cc1cccc2ccccc12)C(N)=O` (stereo not given) the growth was 110%. For `NC(=N\N=C/c1ccc(Cl)cc1Cl)/C(N)=N\N=C/c1ccc(Cl)cc1Cl`, the growth was 82.3%. Work on `CCOC(=O)CC1C(CNC(=O)NC)OC(n2cnc3c(NC(=O)Nc4ccccc4)ncnc32)C1O[Si](C)(C)C(C)(C)C` (stereo not given) yielded a growth of 85.6%. Work on `CCc1ccc(Cc2cnc(NC(=O)c3cc(C)oc3C)s2)cc1` yielded a growth of 34.1%. `CNc1nc2ncc(-c3c(C)noc3C)cc2n1Cc1ccccc1` gave a growth of 67.4%. In the case of `CCCCC1=C(Br)C(=O)c2ncccc2C1=O`, the growth is reported as 96.8%. `Cc1ccc2nc(/C=C/c3ccc(N(C)C)cc3)cc(C)c2c1` gave a growth of 25.2%. `CCN(CC)c1ccc(/C=N/NC(=O)c2ccccc2Nc2ccnc(C(F)(F)F)c2)c(O)c1` showed a growth of 17.3%. Molecule `COc1cc2ncnc(Nc3ccc(S(=O)(=O)Nc4cc(C)on4)cc3)c2cc1OCCCN1CCOCC1` has a growth of 106%. `COc1ccc(-c2cc(-c3ccc(N(C)C)cc3)nc(NC(=O)c3cccnc3)n2)cc1` was tested, and the growth was 102%. Work on `CC(=O)/C(Br)=C/c1ccc(Br)o1` yielded a growth of 93.9%. `N#CC1=C(N)Oc2c(ccc3cccnc23)C1c1ccccc1` (stereo not given) was tested, and the growth was -11.2% (active). Work on `CCCS(=O)(=O)Nc1cccc(Nc2ncnc3cc(NC(=O)CCl)ccc23)c1Cl` yielded a growth of 49.9%. For `COC(=O)c1nc(-c2ccc(C)cc2)oc1N1CCOCC1`, the growth was 96.7%. Molecule `Cc1ccc(S(=O)(=O)N(CCC(=O)O)c2ccccc2)cc1` has a growth of 110%. `Nc1ncc(-c2ccc3ncnc(N4CCc5cc(F)c(Cl)cc54)c3c2)cc1C(F)(F)F` showed a growth of 19.5%. In the case of `OC1CSSC1Cn1cnc2c(Nc3ccc(F)c(Cl)c3)ncnc21` (stereo not given), the growth is reported as 93.3%. In the case of `COc1cc2c(c(OC)c1OC)C(=O)CC(c1cccc(C(=O)Nc3ccc(Br)cc3)c1)O2` (stereo not given), the growth is reported as 36.1%.
